Results: PubChem BioAssay (Tox21)
Results filed as inconclusive are left out. A call without a number means that no potency is given here. Calls of active or inactive are those of the source. Unless noted, the call rests on the fitted dose curve; in most records, active means well fitted curve in the direction sought with a large enough effect in the repeat runs; inconclusive means weak or mixed curves; inactive means no such curve, though single readings can be large; an effect the other way counts as inactive or inconclusive.

Legend:
[1] = qHTS assay to identify small molecule antagonists of the glucocorticoid receptor (GR) signaling pathway - cell viability counter screen (AID 720693); conditions: GR-bla HeLa viability, CellTiter-Glo luminescence, 18 h, with 5 nM dexamethasone present; series mostly up to 58.5 µM; further: nearly all actives have a fitted effect of over 55% in size; further: potency means the concentration at half of the fitted maximal effect
[2] = qHTS assay for identifying genotoxic compounds that show differential cytotoxicity against isogenic chicken DT40 cell lines with known DNA damage response pathways - wild type cell line (AID 743012); conditions: DT40 wild type chicken cells viability, CellTiter-Glo, 40 h; series mostly up to 68.4 µM; further: nearly all actives have a fitted effect of over 60% in size; further: potency means the concentration at half of the fitted maximal effect
Procedure, shortened: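 Viability of DNA repair-proficient chicken DT40 cells was assessed by CellTiter-Glo luminescence following 40 h compound exposure at 37 C/5% CO2.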

[3] = qHTS assay for identifying genotoxic compounds that show differential cytotoxicity against isogenic chicken DT40 cell lines with known DNA damage response pathways - Rev3 mutant cell line (AID 743014); conditions: chicken DT40 Rev3-/- viability, CellTiter-Glo, 40 h; series mostly up to 68.4 µM; further: nearly all actives have a fitted effect of over 55% in size; further: potency means the concentration at half of the fitted maximal effect
[4] = qHTS assay for identifying genotoxic compounds that show differential cytotoxicity against isogenic chicken DT40 cell lines with known DNA damage response pathways - Rad54/Ku70 mutant cell line (AID 743015); conditions: DT40 Rad54/Ku70 mutant viability, CellTiter-Glo, 40 h; series mostly up to 66.8 µM; further: nearly all actives have a fitted effect of over 60% in size; further: potency means the concentration at half of the fitted maximal effect
[5] = qHTS assay to identify small molecule antagonists of the androgen receptor (AR) signaling pathway - cell viability counter screen (AID 743033; further: nearly all actives have a fitted effect of over 45% in size); conditions: AR-bla HEK293 viability, CellTiter-Glo luminescence, 16 h; series mostly up to 58.5 µM
[6] = qHTS assay to identify small molecule antagonists of the androgen receptor (AR) signaling pathway using the MDA cell line - cell viability counter screen (AID 743041; further: nearly all actives have a fitted effect of over 45% in size; further: potency means the concentration at half of the fitted maximal effect); conditions: MDA-kb2 viability, CellTiter-Fluor, 16 h, cells co-treated with R1881 androgen agonist; series mostly up to 70.3 µM
Procedure, shortened: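 Compound exposure lasted 16 h at 37C in MDA-kb2 AR-luc cells stimulated with R1881. Protease-based CellTiter-Fluor reagent was applied for the final 30 min and fluorescence measured.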

[7] = target: Androgen receptor (Homo sapiens) (UniProt P10275); test: qHTS assay to identify small molecule antagonists of the androgen receptor (AR) signaling pathway (AID 743035; active means well fitted inhibition curve with a large enough effect in the signal ratio in the repeat runs, not every such curve was filed as active; the % refers to the signal ratio); conditions: HEK293 AR-UAS-bla, R1881-stimulated, beta-lactamase FRET, 16 h; series mostly up to 58.5 µM
Procedure, shortened: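 Reporter HEK293 cells were exposed to compounds and R1881 overnight (16 h, 37C); beta-lactamase activity was then quantified by FRET fluorescence.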

[8] = target: Androgen receptor (Homo sapiens) (UniProt P10275); test: qHTS assay to identify small molecule agonists of the androgen receptor (AR) signaling pathway (AID 743036; active means well fitted activation curve with a large enough effect in the signal ratio in the repeat runs, with a control signal flat, not every such curve was filed as active; the % refers to the signal ratio); conditions: HEK293 AR-UAS-bla GripTite, beta-lactamase FRET ratio, 16 h; series mostly up to 62.4 µM
Procedure, shortened: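 Fluorescence from a beta-lactamase FRET substrate served as read-out in AR-UAS-bla GripTite HEK293 cells. Cells were treated with DMSO-dissolved compounds for 16 h at 37C, then with LiveBLAzer B/G substrate for 2 h at room temperature.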

[9] = target: Androgen receptor (Homo sapiens) (UniProt P10275); test: qHTS assay to identify small molecule agonists of the androgen receptor (AR) signaling pathway using the MDA cell line (AID 743040; further: nearly all actives have a fitted effect of over 20% in size); conditions: MDA-kb2 AR-luc cells, MMTV luciferase, 16 h, stronger effect = higher value; series mostly up to 70.3 µM
Procedure, shortened: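 Testing was done with the MDA-kb2 AR-luc line, a human breast carcinoma stably transfected with MMTV-luciferase containing AR and GR response elements. Cells were exposed 16 h at 37C before ONE-Glo luminescence detection.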

[10] = target: Androgen receptor (Homo sapiens) (UniProt P10275); test: qHTS assay to identify small molecule antagonists of the androgen receptor (AR) signaling pathway using the MDA cell line (AID 743042; further: nearly all actives have a fitted effect of over 55% in size); conditions: MDA-kb2 AR-luc, MMTV luciferase, R1881 antagonist, 16 h; series mostly up to 70.3 µM
Procedure, shortened: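 MDA-kb2 breast carcinoma cells carrying MMTV-luciferase (AR/GR responsive) were co-treated with compounds and the agonist R1881 for 16 h at 37C. Inhibition read as ONE-Glo luminescence; CellTiter-Fluor fluorescence measured in parallel for cytotoxicity.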

Androgen receptor (Homo sapiens), sequence (P10275 whole entry, looked up): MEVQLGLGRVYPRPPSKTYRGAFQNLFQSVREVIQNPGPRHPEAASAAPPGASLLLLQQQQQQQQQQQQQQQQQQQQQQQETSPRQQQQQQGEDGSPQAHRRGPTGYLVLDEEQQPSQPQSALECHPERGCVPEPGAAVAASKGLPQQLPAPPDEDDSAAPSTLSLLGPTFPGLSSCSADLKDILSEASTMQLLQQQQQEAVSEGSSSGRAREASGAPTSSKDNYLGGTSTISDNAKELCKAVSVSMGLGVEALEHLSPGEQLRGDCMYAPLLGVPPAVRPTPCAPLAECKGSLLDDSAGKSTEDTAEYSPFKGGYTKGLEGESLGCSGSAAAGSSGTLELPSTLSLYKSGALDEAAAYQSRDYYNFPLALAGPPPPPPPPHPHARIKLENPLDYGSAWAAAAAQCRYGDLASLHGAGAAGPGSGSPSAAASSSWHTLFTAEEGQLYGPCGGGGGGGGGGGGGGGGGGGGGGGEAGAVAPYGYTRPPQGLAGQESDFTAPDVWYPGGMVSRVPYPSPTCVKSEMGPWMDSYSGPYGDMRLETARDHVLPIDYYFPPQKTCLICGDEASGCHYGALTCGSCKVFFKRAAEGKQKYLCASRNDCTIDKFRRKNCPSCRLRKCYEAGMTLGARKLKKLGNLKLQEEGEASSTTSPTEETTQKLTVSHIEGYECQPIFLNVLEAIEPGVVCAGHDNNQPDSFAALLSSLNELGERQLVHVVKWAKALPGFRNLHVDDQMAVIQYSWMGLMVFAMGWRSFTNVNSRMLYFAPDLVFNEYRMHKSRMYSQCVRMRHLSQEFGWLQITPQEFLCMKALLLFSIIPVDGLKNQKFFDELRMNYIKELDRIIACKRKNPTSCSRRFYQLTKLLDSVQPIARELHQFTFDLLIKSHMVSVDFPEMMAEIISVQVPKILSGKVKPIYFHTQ

Structure (SMILES)	Potency [1]	Potency [2]	Potency [3]	Potency [4]	Potency [5]	Potency [6]	Potency [7]	Potency [8]	outcome [9]	Potency [10]
CCCCCCCC	inactive	inactive	inactive	inactive	inactive	inactive	–	–	–	–
Cc1c(C)c2c(c(C)c1OC(=O)c1cccnc1)CC[C@@](C)(CCC[C@H](C)CCC[C@H](C)CCCC(C)C)O2	inactive	inactive	inactive	inactive	inactive	inactive	–	–	–	–
Cc1ccc(C(C)C)cc2c(C)ccc1-2	inactive	inactive	inactive	inactive	inactive	inactive	–	–	–	–
CCCCCCCCCCCCOCCOCCOCCOCCOCCOCCOCCOCCOCCO	23.9 µM (active)	2.98 µM (active)	5.96 µM (active)	5.96 µM (active)	inactive	8.41 µM (active)	–	–	–	–
C#C[C@]1(O)CC[C@H]2[C@@H]3[C@H](C)CC4=C(CCC(=O)C4)[C@H]3CC[C@@]21C	inactive	10.6 µM (active)	29.8 µM (active)	21.1 µM (active)	inactive	inactive	–	–	–	–
CC(C)(c1cc(Br)c(OCC(Br)CBr)c(Br)c1)c1cc(Br)c(OCC(Br)CBr)c(Br)c1 (configuration not stated)	inactive	inactive	inactive	inactive	inactive	inactive	–	–	–	–
C=Cc1cccc(C)c1	inactive	inactive	inactive	inactive	inactive	inactive	–	–	–	–
O=[N+]([O-])c1cccc(C(F)(F)F)c1	inactive	inactive	inactive	inactive	inactive	inactive	–	–	–	–
O=C(c1ccc(O)c(O)c1)c1ccc(O)cc1O	inactive	43.2 µM (active)	21.6 µM (active)	8.62 µM (active)	inactive	inactive	–	–	–	–
CNC(=O)c1ccccc1Sc1ccc2c(/C=C/c3ccccn3)n[nH]c2c1	inactive	2.11 µM (active)	2.37 µM (active)	2.66 µM (active)	inactive	inactive	–	–	–	–
O=C(O)CCN(C1(C(=O)NO)CCCC1)S(=O)(=O)c1ccc(Oc2ccc(F)cc2)cc1	inactive	inactive	inactive	inactive	inactive	inactive	–	–	–	–
Cc1ccc(C(=O)O)cc1	inactive	inactive	inactive	inactive	inactive	inactive	–	–	–	–
O=C(O)c1ccc2cc(C(=O)O)ccc2c1	inactive	inactive	inactive	inactive	inactive	inactive	–	–	–	–
CCN1C(=O)c2ccccc2C1Nc1ccc(OCCN2CCCCC2)cc1 (configuration not stated)	inactive	26.6 µM (active)	inactive	–	inactive	inactive	inactive	inactive	inactive	inactive
Cc1cc(=O)oc2cc(O)cc(O)c12	inactive	inactive	inactive	–	inactive	–	–	–	inactive	inactive
CC1=Nc2ccccc2C1(C)C	inactive	inactive	inactive	–	inactive	inactive	–	–	–	–
CCO[Si](OCC)(OCC)OCC	inactive	inactive	inactive	–	inactive	inactive	–	–	–	–
Cc1ccc(N/N=c2\c(=O)cc/c(=N\Nc3ccc(S(=O)(=O)O)cc3)c2=O)c(C)c1	inactive	inactive	inactive	inactive	inactive	27.3 µM (active)	–	–	–	–
Cc1c(C)c([N+](=O)[O-])c(C(C)(C)C)c([N+](=O)[O-])c1C	inactive	inactive	–	inactive	inactive	inactive	–	–	–	–
O=S(=O)(O)c1ccc(N=Nc2c(O)ccc3ccccc23)cc1	inactive	61.1 µM (active)	30.6 µM (active)	54.5 µM (active)	–	27.3 µM (active)	–	–	–	–
CCC(C)[O-].CCC(C)[O-].CCOC(=O)/C=C(/C)[O-].[Al+3]	inactive	inactive	inactive	–	inactive	inactive	–	–	–	–
CCOc1ccc2ccccc2c1C(=O)N[C@@H]1C(=O)N2[C@@H]1SC(C)(C)[C@@H]2C(=O)O	inactive	inactive	inactive	inactive	–	inactive	inactive	–	inactive	inactive
C=C(C)C(=O)OCCCCCCCCCC	inactive	inactive	inactive	inactive	–	inactive	–	–	–	–
